“And” between values parts separate entries of the source, which are not always exact repeats. Identical values can stand only once. Results filed as inconclusive are left out. The source holds several records for some structures; these can differ, active in one and inactive in another. The source made the active and inactive calls. The calls were made as follows, unless noted: active = hit-call score of the fitted dose curve at least 0.9, where 1 is the maximum; inactive = score below 0.9.
Assays:
[1] = CCTE_Mundy_HCI_hNP1_Pro_ResponderAvgInten: CCTE's Proliferation Assay in human neuroprogenitor cells, Mundy Lab (AID 2284224; active = hit-call score of the fitted dose curve at least 0.9, where 1 is the maximum;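 also: human neural progenitor cells hNP1 derived from WA09 embryonic stem cells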)
How it was run: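 Proliferation was scored as BrdU labelling intensity in human neural progenitors derived from WA09 embryonic cells, measured 26.25 hours after chemical dosing. Activity was fitted relative to DMSO.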

[2] = BSK_BT_PBMCCytotoxicity: PBMC Cytotoxicity Assessment in the BioMAP Diversity Plus: BT Assay (AID 2284225); settings: primary human B cells with PBMC;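 also: PBMC viability measured by Alamar Blue dye reduction fluorescence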
How it was run: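 75,000 cells/well; cpd 1 h → SEB + TSST-1 (20 ng/mL final each) → 90 h → Alamar Blue 6 h → fluor. 546/580 nm. DMSO = neg. control/baseline.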

[3] = read-out: Secreted IgG (sIgG), gene 3500; assay: BSK_BT_sIgG: BioMAP Diversity Plus: BT Assay for Secreted IgG (sIgG) Biomarker Activity (AID 2284226); settings: primary human B cells with PBMC
How it was run: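 Secreted IgG from a human primary B cell–PBMC co-culture was measured by ELISA 24 hours after dosing, with DMSO defining baseline activity.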

[4] = BSK_BT_Bcell_Proliferation: Viability Assessment in the BioMAP Diversity Plus: BT Assay for B cell Proliferation (AID 2284227); settings: primary human B cells with PBMC
How it was run: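 Human B cells co-cultured with PBMC were dosed with test chemicals and relative cell number was quantified by SRB staining at 72 h. Cells were fixed in 10% TCA, stained with 0.1% SRB and read at 560 nm. Activity was fitted in the positive direction against DMSO.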

[5] = read-out: Interleukin 6 (IL6), IL6 (gene 3569); assay: BSK_BT_xIL6: BioMAP Diversity Plus: BT Assay for Interleukin 6 (IL6) Biomarker Activity (AID 2284228); settings: primary human B cells with PBMC
How it was run: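 Secreted IL-6 in the primary human B cell plus PBMC system, measured by Luminex at 24 h post-chemical, DMSO as baseline. Alamar Blue viability: 75,000 cells/well, chemical 1 h before SEB/TSST-1 (20 ng/mL each), 90 h, then 6 h dye.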

[6] = read-out: Interleukin 17A (IL17A), IL17A (gene 3605); assay: BSK_BT_xIL17A: BioMAP Diversity Plus: BT Assay for Interleukin 17A (IL17A) Biomarker Activity (AID 2284229); settings: primary human B cells with PBMC
How it was run: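 Luminex xMAP quantification of secreted IL-17A after 24 h chemical exposure of a primary human B cell/PBMC co-culture. Signal increases fitted relative to DMSO negative control.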

[7] = IUF_NPC1b_proliferation_BrdU_72hr: Leibniz Research Institute for Environmental Medicine (IUF) 72-hour Neural Progenitor Cell Bromodeoxyuridine (BrdU) Proliferation Assay (NPC1b) (AID 2284207)
How it was run: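 Proliferation of primary human neural progenitor cells: 72 h compound treatment at 37C, 5% CO2, pH 7.2-7.6, in EGF/FGF-containing medium. Readout is BrdU uptake (last 16 h) by chemiluminescent ELISA, normalised to DMSO.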

[8] = IUF_NPC1a_proliferation_area_72hr: Leibniz Research Institute for Environmental Medicine (IUF) 72-hour Neural Progenitor Cell Proliferation Area Assay (NPC1a) (AID 2284208)
How it was run: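 Proliferation read as increase in sphere area by phase-contrast imaging over 72 h continuous compound exposure (no renewal) of hNPC spheres grown with EGF/FGF at 37C, 5% CO2. Growth-factor withdrawal served as positive control; DMSO as baseline.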

[9] = IUF_NPC1_viability_72hr: Viability Assessment at 72 hours in the Leibniz Research Institute for Environmental Medicine (IUF) Neural Progenitor Cell Proliferation Assay (NPC1) (AID 2284209)
How it was run: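 Each well receives one 0.3 mm progenitor sphere from fetal brain cortex; test chemical is added at plating and left three days. Viability comes from alamar blue fluorescence, multiplexed with LDH and BrdU readouts in the same well.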

[10] = CCTE_Mundy_HCI_Cortical_Synap_Neur_Matur_NeuriteSpotCountPerNeuriteLength: CCTE's Synaptogenesis and Neurite Maturation Assay in rat cortical cells for Neurite Spot Count per Neurite Length, Mundy Lab (AID 2284210)
How it was run: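 Primary rat cortical neurons, compound exposure DIV 7–12, 288.33 h endpoint. Hoechst, anti-MAP2 and anti-synaptophysin labelling; neurite-associated puncta per neurite length scored by automated imaging relative to DMSO controls.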

[11] = CCTE_Mundy_HCI_Cortical_NOG_NeuriteLength: CCTE's Neurite Outgrowth Assay in rat cortical cells for Neurite Length, Mundy Lab (AID 2284213)
How it was run: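 Neurite length was read by high-content imaging of βIII-tubulin-labelled neurites in rat primary cortical cultures. Activity was fitted relative to DMSO.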

[12] = CCTE_Mundy_HCI_Cortical_Synap_Neur_Matur_NeuriteLength: CCTE's Synaptogenesis and Neurite Maturation Assay in rat cortical cells for Neurite Length, Mundy Lab (AID 2284214)
How it was run: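 Neurite length in rat primary cortical cultures is imaged after MAP2, synaptophysin and Hoechst staining. Dosing starts DIV 7, ending DIV 12; DMSO serves as negative control and baseline.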

[13] = CCTE_Mundy_HCI_Cortical_Synap_Neur_Matur_NeuriteSpotCountPerNeuron: CCTE's Synaptogenesis and Neurite Maturation Assay in rat cortical cells for Neurite Spot Count per Neuron Count, Mundy Lab (AID 2284215)
How it was run: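 High-content imaging counts synaptophysin puncta along MAP2-labelled neurites per neuron after chemical exposure of rat cortical cells from DIV 7 to termination at DIV 12 (AraC added DIV 5). Loss of signal relative to DMSO.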

[14] = TAMU_PeakParms_SingleDonor1434_Chronotropy: Texas A&M University (TAMU) 1.5-hr Human Induced Pluripotent Stem Cell (iPSC)-derived Cardiomyocytes Calcium (Ca+2) Flux Assay for Cardiotoxicity: Chronotropy (changes in peak frequency) (AID 2284217); settings: actives raise or lower the signal
How it was run: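 iPSC-derived cardiomyocytes (single donor 1434) dosed at 0.2, 1, 10 and 100 uM in 0.5% DMSO for 1.5 h at 37C; Ca2+ dye fluorescence gave average beat frequency. Zero-beat points removed; bidirectional fit versus DMSO, POD as EC05.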

[15] = CCTE_Mundy_HCI_Cortical_Synap_Neur_Matur_SynapseCount: CCTE's Synaptogenesis and Neurite Maturation Assay in rat cortical cells for Synapse Count, Mundy Lab (AID 2284218)
How it was run: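 Synapse count per neuron is measured in rat cortical neurons exposed to chemicals between DIV 7 and DIV 12, with glial growth arrested by AraC at DIV 5. Synaptophysin and MAP2 staining is imaged automatically; activity is fitted relative to DMSO.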

[16] = CCTE_Mundy_HCI_hN2_NOG_NeuriteCount: CCTE's Neurite Outgrowth Assay in human hN2 cells for Neurite Count, Mundy Lab (AID 2284219; active = hit-call score of the fitted dose curve at least 0.9, where 1 is the maximum)
How it was run: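 In this morphology assay, hNP1-derived neurons received test chemical 2 h post-plating and were fixed two days later in warm paraformaldehyde/sucrose containing Hoechst 33342. Neurites, labelled by rabbit anti-βIII-tubulin (1:800) and Alexa Fluor-488 (1:500), were counted automatically.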

[17] = CCTE_Mundy_HCI_Cortical_Synap_Neur_Matur_CellBodySpotCount: CCTE's Synaptogenesis and Neurite Maturation Assay in rat cortical cells for Cell Body Spot Count, Mundy Lab (AID 2284223)
How it was run: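 High-content imaging counts synaptophysin puncta on neuronal cell bodies per neuron after MAP2/synaptophysin immunostaining. Rat primary cortical cells, glia arrested with AraC at DIV 5, were exposed DIV 7–12; signal decrease measured against DMSO.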

Measured: AC50

N=C(N)C(F)(F)C(F)(F)C(F)(F)C(F)(F)C(F)(F)C(F)(F)C(F)(F)F
active: [2] 44.7 µM | [3] 44.4 µM | [4] 45.4 µM | [5] 46 µM | [6] 44.2 µM
inactive: [1] | [2] | [3] | [4] | [5] | [6]

O=C(O)C(F)(OC(F)(F)C(F)(OC(F)(F)C(F)(OC(F)(F)C(F)(F)C(F)(F)F)C(F)(F)F)C(F)(F)F)C(F)(F)F (stereo not drawn)
inactive: [2] | [3] | [4] | [5] | [6]

C=CC(=O)OCC(F)(F)C(F)(F)C(F)(F)C(F)(F)COC(=O)C=C
active: [2] 11.3 µM and 11.2 µM | [3] 10.5 µM and 7.38 µM | [4] 13.7 µM and 12 µM | [5] 12.3 µM and 10.4 µM | [6] 7.14 µM and 8.58 µM

Cc1ccc(S(=O)(=O)OCC(F)(F)C(F)(F)C(F)(F)C(F)(F)C(F)(F)C(F)F)cc1
inactive: [2] | [3] | [4] | [5] | [6]
active: [3] 41.7 µM

O=C(O)C(F)(F)C(F)(F)C(F)(F)C(F)(F)C(F)(F)C(F)(F)C(F)(F)C(F)(F)C(F)(F)C(F)F
inactive: [2] | [3] | [4] | [5] | [6]
active: [2] 22.9 µM | [4] 16.4 µM

FC(F)(F)C(F)(F)C(F)(F)C(F)(F)C(F)(F)C(F)(F)C(F)(F)Br
inactive: [2] | [3] | [4] | [5] | [6]

OC[C@@H](O)[C@@H](O)[C@H](O)[C@@H](O)CO
inactive: [7] | [8] | [9] | [10] | [11] | [12] | [13] | [14] | [15] | [16] | [17] | [1]

FC(F)(F)C(F)(F)C(F)(F)C(F)(F)C(F)(F)C(F)(F)C(F)(F)C(F)(F)CCS
inactive: [1] | [2] | [3] | [4] | [5] | [6]

O=C(Cl)C(F)(F)C(F)(F)C(F)(F)C(F)(F)C(F)(F)C(F)(F)C(F)(F)C(F)(F)F
inactive: [2] | [3] | [4] | [5] | [6]

CC(C)(C)C(=O)CC(=O)C(F)(F)C(F)(F)C(F)(F)F
inactive: [1] | [2] | [3] | [4] | [5] | [6]

O=S(=O)(O)C(F)(F)C(F)(F)C(F)(F)C(F)(F)C(F)(F)C(F)(F)C(F)(F)F
inactive: [2] | [3] | [4] | [5] | [6]

O=C(O)C(F)(F)C(F)(F)C(F)(F)C(F)(F)C(F)(F)C(F)(F)C(F)(F)C(F)(F)C(F)(F)C(F)(F)C(F)(F)C(F)(F)F
inactive: [2] | [3] | [4] | [5] | [6]

C#C[C@]1(O)CC[C@H]2[C@@H]3CCc4cc(OC)ccc4[C@H]3CC[C@@]21C
inactive: [2] | [5] | [6]
active: [3] 7.71 µM | [4] 29.6 µM

CC(=O)Nc1ccc(N=Nc2cc(C)ccc2O)cc1
active: [3] 9.61 µM | [5] 0.016 µM
inactive: [2] | [4] | [6]

O=S(=O)(OCCOC(F)(F)F)C(F)(F)F
inactive: [2] | [3] | [4] | [5] | [6]

FC(F)(I)C(F)(F)C(F)(F)C(F)(F)I
active: [2] 49.7 µM and 47.7 µM and 47.2 µM | [3] 45.7 µM and 46.4 µM and 56.3 µM | [4] 52.2 µM and 54.9 µM and 48.7 µM | [5] 46.3 µM and 55.2 µM and 45.9 µM | [6] 42.1 µM and 50.4 µM and 39.2 µM

From PubChem BioAssay (EPA / NIEHS)
